TEAD-YAP inh: TEAD-YAP interaction inhibition, primary screen, TEAD-YAP interaction inhibitor project, luminescence, HEK-TIYL cells; TEAD-Gal4/YAP UAS-luciferase luminescence; 640,000 compounds, 1.4% hits; inhibition, % at 9.12 µM; AID 1259422, 2018; in the data active = inhibition above about 32%
MITF primary: MITF inhibitors, primary screen, biochemical, AlphaScreen, human | inhibition, % at 2.6 µM | AlphaScreen MITF homodimerization, bead proximity signal | 650,000 compounds, 0.91% hits | Microphthalmia-associated transcription factor (Homo sapiens), O75030; in the data active = inhibition above about 50%
GPR151 activ: activators of human GPR151, primary screen, cell-based, PathHunter beta-arrestin, luminescence | G-protein coupled receptor 151 (Homo sapiens), Q8TDV0 | PathHunter beta-arrestin GPR151 cells | activation, % at 11.2 µM | 650,000 compounds, 1% hits | AID 1508602, 2020; in the data active = activation above about 4.9%
Target sequence (Q8TDV0 whole entry, looked up): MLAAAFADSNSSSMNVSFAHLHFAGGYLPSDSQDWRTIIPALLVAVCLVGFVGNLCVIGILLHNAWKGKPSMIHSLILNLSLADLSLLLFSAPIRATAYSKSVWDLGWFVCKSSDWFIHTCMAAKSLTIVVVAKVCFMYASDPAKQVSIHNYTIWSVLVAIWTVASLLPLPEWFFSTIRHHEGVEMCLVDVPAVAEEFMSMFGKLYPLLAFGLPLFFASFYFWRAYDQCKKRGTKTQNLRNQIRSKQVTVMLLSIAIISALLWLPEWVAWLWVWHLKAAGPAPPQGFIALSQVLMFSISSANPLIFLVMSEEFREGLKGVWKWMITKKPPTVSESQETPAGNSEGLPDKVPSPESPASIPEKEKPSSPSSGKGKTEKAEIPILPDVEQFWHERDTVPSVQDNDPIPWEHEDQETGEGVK
FBW7 activator: FBW7 E3 ligase activators, primary screen, biochemical, AlphaScreen, human | F-box/WD repeat-containing protein 7 (Homo sapiens), Q969H0 | AlphaScreen FBW7–phospho-cyclin E peptide binding, activator screen | normalized activity (activation), % at 26.1 µM | 650,000 compounds, 0.13% hits | AID 1259310, 2017; in the data active = normalized activity above about 1.9%;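 note: purified mutant Fbw7 with reduced substrate affinity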
Numbers stand for hits; – = inactive. Shown are actives, neighbours in structure and some others; about 3.5% of the full set was active somewhere.

SMILES	TEAD-YAP inh	MITF primary	GPR151 activ	FBW7 activator
COc1cc(=O)n2c(c1C(=O)N1CCSCC1)CCN(Cc1c(F)cccc1F)CC2	–	–	–	–
Cc1noc(C)c1-c1nc(NCCOc2ccccc2)c2ncn(C3CCCCC3)c2n1	–	–	–	–
COc1cccc(CN2CCN(C(=O)c3ccc(CN4CCCC4)o3)[C@@H](C)C2)c1	–	–	–	–
c1ccc(-n2cnc3c(Nc4ccc(N5CCOCC5)cc4)nc(Nc4ccc(-n5ccnc5)cc4)nc32)cc1	41	–	–	–
COC(=O)C(NC(=O)c1ccc([N+](=O)[O-])o1)C(C)C (centres undefined)	–	–	–	–
CCC(=O)NC(c1ccc(N(C)C)cc1)c1ccc2cccnc2c1O (centres undefined)	69	–	–	–
CN1C(=O)c2ccccc2CC1(C)C	–	–	–	–
CN(C)c1cccc(C(=O)OCC(=O)Nc2ccc3[nH]c(=O)[nH]c3c2)c1	–	–	–	–
CCOc1ccc(S(=O)(=O)Nc2ccc3oc(C)c(C(=O)OCCOC)c3c2)cc1	57	–	–	–
N/C(=N\c1nc(C(F)(F)F)cc(=O)[nH]1)Nc1ccc(I)cc1	45	–	–	–
O=c1oc2cc(O)ccc2cc1-c1nnc(Nc2ccc(F)cc2)s1	–	–	–	–
COc1cc(/C=C2/C(=O)N(c3cccc(C(=O)O)c3)N=C2C)cc2sc(=O)oc12	–	61	–	–
Cc1c(C(=O)Nc2c(F)cccc2F)sc2ncnc(N3CCN(c4ccccc4)CC3)c12	–	–	–	–
c1cc(-n2cnc3c(Nc4ccc(N5CCOCC5)cc4)nc(Nc4ccc(N5CCOCC5)cc4)nc32)cs1	34.8	–	–	–
O=C1NC(=Nc2ccc(F)cc2)S/C1=C\c1ccc(O)cc1	–	–	–	–
Cc1ccc(C)c(C(=O)COC(=O)c2cccc(NC(=O)Cc3ccccc3)c2)c1	42	–	–	–
CCOC(=O)C(C)Sc1nc(-c2ccccc2)cc(-c2ccc(OC)cc2)c1C#N (centres undefined)	–	–	–	–
COC(=O)c1cc(NC(=O)CSc2n[nH]c(-c3ccccc3)n2)cc(C(=O)OC)c1	–	–	–	–
COc1ccc(NS(=O)(=O)c2ccc3c(c2)OC(C)CN3C(C)=O)cc1OC (centres undefined)	39.6	–	–	–
CC(C)[C@@H](CO)Nc1ccc2ncc(-c3ccc(N)cc3)n2n1	–	–	–	17
Clc1ccccc1-c1cnn2c(NCCc3cccnc3)ccnc12	65	–	–	–
CC(=O)Nc1cccc(NC(=O)c2cn(-c3ccc(C)c(C)c3)c(=O)c3ccccc23)c1	44.3	–	–	–
CCn1c(=O)c(C(=O)Nc2cc(C)cc(C)c2)c(O)c2ccccc21	–	–	–	–
CC(NC1CCN(c2cccc(NC(=O)c3ccncc3)c2)CC1)c1ccc(Cl)cc1 (centres undefined)	36	–	–	–
Cc1onc(-c2ccccc2)c1C(=O)Nc1sc2c(c1C#N)CCC(C)C2 (centres undefined)	–	–	–	–
SMILES	TEAD-YAP inh	MITF primary	GPR151 activ	FBW7 activator
CC1CCCCN1CCN1C(=O)C2C(C(=O)Nc3ccc(Br)cc3)C3C=CC2(O3)C1C(=O)NC1CCCCC1 (centres undefined)	–	–	–	–
CC1CCc2c(sc3nnn(CC(=O)NCc4cccs4)c(=O)c23)C1 (centres undefined)	43	–	–	–
Cc1ccsc1/C=C1\CCc2ccccc2C1=O	68	–	–	–
CCN(CC)c1cc(Nc2ccc(NC(C)=O)cc2)c([N+](=O)[O-])c2nonc12	–	–	–	–
Cc1ccc2c(c1)C1C=CCC1C(C(=O)O)N2 (centres undefined)	–	70	–	–
Cc1ccc(S(=O)(=O)N2c3cc(C)c(C)cc3-c3c(ssc3=S)C2(C)C)cc1	–	–	–	–
COC(=O)C(C)N1C(=O)S/C(=C/c2cc(C)n(-c3ccccn3)c2C)C1=O (centres undefined)	42.6	–	–	–
COc1ccc(Br)cc1C1C(C#N)=C(N)Oc2cc3c(cc21)OCO3 (centres undefined)	47.4	–	–	–
Cc1ccc(CSCC(=O)Nc2ccccc2C(N)=O)cc1	–	–	–	–
O=C(c1ccccc1Br)N1CCN(c2ccccn2)CC1	–	–	–	–
COc1ccccc1N1C(=O)NC(=O)/C(=C\c2ccc(O)c(O)c2)C1=O	–	56	–	–
O=C1NC(=S)S/C1=C\c1ccc(I)o1	–	–	–	–
CCCCOC(=O)c1cccc(NC(=O)COc2ccc(Cl)cc2Cl)c1	57	–	–	–
COc1cccnc1-c1ncn(-c2ccc(Nc3nccc(-c4cc(F)cc(N5CCOCC5)c4)n3)cc2)n1	83	–	–	–
CCCC1NC(=S)N(C2CCCCC2)C1=O (centres undefined)	–	–	–	–
Cc1cc(OC(=O)C(C)C)cc2c1C(=O)/C(=C/c1cccnc1)O2	63	–	–	–
CNC(=O)c1ccccc1Nc1cc(Nc2ccc(N3CCOCC3)cc2)ncc1C(N)=O	–	–	–	–
O=C(CC12CC3CC(CC(Br)(C3)C1)C2)OCC(=O)c1ccccc1	67	–	–	–
CCn1c(=O)/c(=C\C=C2/SC(c3ccccc3)=C(c3ccccc3)N2C)s/c1=C1/C(=O)N(c2ccccc2)N=C1C	–	–	–	–
COc1cccc(/C=N\N=c2\sc3ccccc3n2C)c1OC	–	–	–	–
O=C(O)c1cccc(NC(=O)c2ccc(Oc3ccccc3)cc2)c1	93	–	–	–
COC(=O)/C=C\c1nn(-c2ccccc2)nc1C#N	60.0	–	–	–
CC(=O)Nc1ccc(Br)c(C)c1C	–	–	–	–
O=C1N=C(N2CCCC2)S/C1=C\C=C\c1ccccc1	78.0	–	–	–
COc1cccc(C(=O)Nc2cccc(OC(=O)c3cc(S(=O)(=O)N4CCCCC4)ccc3Cl)c2)c1	47	–	–	–
SMILES	TEAD-YAP inh	MITF primary	GPR151 activ	FBW7 activator
CCOc1ccccc1Nc1c(-c2ccccc2)c(=O)c1=O	–	–	–	–
CCCCOC(=O)CSC1=C(C#N)C(c2ccccc2)CC(=O)N1 (centres undefined)	45	–	–	–
COc1ccc(Cl)cc1C(=O)N1CCN(c2ccccc2)CC1	50	–	–	–
COc1ccc2c(c1)CC(C(=O)Nc1ccc(-c3cn[nH]c3)cc1OCCN)CO2 (centres undefined)	38	–	–	–
COC(=O)c1cccc(-n2c(C)cc(/C=C(\C#N)C(=O)Nc3ccc(OC)cc3)c2C)c1	53	–	–	–
CC(C)CCCC(C)Nc1ncnc2sccc12 (centres undefined)	48.0	–	–	–
COCc1nnc(NC(=O)CN2C(=O)c3ccccc3C2=O)s1	–	–	–	–
CCOCCCNCc1c(C(=O)O)c(C)n(Cc2ccccc2F)c1C	–	–	–	–
O=C(O)C1=C(C(=O)Nc2ccc3c(c2)OCCO3)CCCC1	55.3	–	–	–
O=C(COc1ccc(Br)cc1Cl)NC(=S)Nc1ccccn1	45.7	–	–	–

High-throughput results (PubChem)
